Data: PubChem BioAssay (NCATS)
Inconclusive results are not listed. A number with no mark means an inactive call. Calls of active or inactive are those of the source. Calls follow the shape of the dose curve; as a rule, active = well fitted cell-killing curve with a large enough effect; inconclusive = small, poorly fitted or top-dose-only effect, or effect the other way; inactive = no such curve, though single readings can be large or run the other way.

Test: Quantitative High-Throughput drug screen in 47 multiple myeloma cell lines against the NCATS MIPE library collection: XG6_PLB cell viability assay (AID 1919865); also: nearly all actives have a fitted effect of over 40% in size;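 as to viability (% of control): 100% = DMSO-only wells and 0% = media-only wells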
Conditions: XG6 myeloma viability, CellTiter-Glo ATP luminescence, 48 h; series mostly up to 45.8 µM; viability (% of control): at the top concentration
How it was run: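 Plated at 500 cells per well, myeloma lines received MIPE 4.0 compounds by pin tool. Following 48 h culture at 37 °C, CellTiter-Glo luminescence gave viability relative to DMSO and media-only controls.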
Potency is read from the fitted curve at half-maximal effect.

SMILES | viability (% of control) | Potency
COc1cc(C)c(C=CC(C)=CC=CC(C)=CC(=O)O)c(C)c1C | 106% | 
CCCCCCCCc1ccc(CCC(N)(CO)CO)cc1 |  | 3320 nM (active)
Oc1cc(-c2nc(-c3ccccc3)[nH]c2-c2ccncc2)ccc1Cl |  | 2350 nM (active)
C[C@H](CCC(=O)O)[C@H]1CC[C@H]2[C@@H]3[C@H](O)C[C@@H]4C[C@H](O)CC[C@]4(C)[C@@H]3CC[C@]12C | 103% | 
NC[C@H]1O[C@H](O[C@H]2[C@@H](O)[C@@H](O[C@H]3O[C@H](CO)[C@@H](O)[C@H](N)[C@@H]3O)[C@H](N)C[C@@H]2N)[C@H](N)C[C@H]1O | 104% | 
COc1cc2c(Nc3ccc(Cl)c(Cl)c3F)ncnc2cc1OCC1C[C@@H]2CN(C)C[C@H]2C1 |  | 1050 nM (active)
COC(=O)[C@H](CCCN=C(N)N)NS(=O)(=O)c1ccc(C)cc1 |  | 11800 nM (active)
C[N+](C)([O-])CCNc1ccc(NCC[N+](C)(C)[O-])c2c1C(=O)c1c(O)ccc(O)c1C2=O |  | 13200 nM (active)
CCOC(=O)[C@H](CCc1ccccc1)N[C@@H](C)C(=O)N1[C@@H](C(=O)O)C[C@H]2CCC[C@@H]21 |  | 7430 nM (active)
Oc1ccc(-c2ccc(-c3cc(Nc4cccc(CNC5CC5)c4)n[nH]3)cc2)c(O)c1 |  | 418 nM (active)
C=CCNC1=C2C[C@@H](C)C[C@H](OC)[C@@H](O)[C@@H](C)C=C(C)[C@H](OC(N)=O)[C@@H](OC)C=CC=C(C)C(=O)NC(=CC1=O)C2=O |  | 2640 nM (active)
CC(C)(O)Cn1c(NC(=O)c2ccc(-c3cn[nH]c3)s2)nc2cc(CN3CCOCC3)ccc21 |  | 1870 nM (active)
CCCc1nc(C(C)(C)O)c(C(=O)O)n1Cc1ccc(-c2ccccc2-c2nn[nH]n2)cc1 | 101% | 
COc1cc(OC)cc(-c2ccc3ncc4ccc(=O)n(-c5ccc(N6CCNCC6)c(C(F)(F)F)c5)c4c3c2)c1 |  | 833 nM (active)
CC1=C(C(=O)Nc2cc3cn[nH]c3cc2F)C(c2ccc(Cl)cc2F)N=C(c2ccnc(Cl)c2)N1 (stereo unspecified) |  | 14800 nM (active)
CN(C)CCN1C(=O)c2cccc3cc(N)cc(c23)C1=O |  | 14800 nM (active)
COc1cc(C)c(Sc2cnc(NC(=O)c3ccc(CNC(C)C(C)(C)C)cc3)s2)cc1C(=O)N1CCN(C(C)=O)CC1 (stereo unspecified) |  | 14800 nM (active)
CCNC(=O)Nc1ccc(-c2nc3c(c(N4CCOC[C@H]4C)n2)CCN(C2COC2)C3)cc1 |  | 935 nM (active)
CON=C(C(=O)N[C@@H]1C(=O)N2C(C(=O)O)=C(Cn3ccc(=N)n3CCO)CS[C@H]12)c1csc(N)n1 | 101% | 
COC[C@H](NC(=O)c1cnc(C)s1)C(=O)N[C@@H](COC)C(=O)N[C@@H](Cc1ccccc1)C(=O)[C@@]1(C)CO1 |  | 59 nM (active)
COc1cccc2c1C(=O)c1c(O)c3c(c(O)c1C2=O)C[C@@](O)(C(=O)CO)C[C@@H]3O[C@H]1C[C@H](N)[C@H](OC2CCCCO2)[C@H](C)O1 (stereo partly specified) |  | 662 nM (active)
Nc1cccc2c1C(=O)N(C1CCC(=O)NC1=O)C2=O (stereo unspecified) | 96.8% | 
O=c1ccn([C@@H]2O[C@H](CO)[C@H](O)[C@@H]2F)c(=O)[nH]1 |  | 7430 nM (active)
Cn1cc(CNCC2CCN(c3ncc(C(=O)NO)cn3)CC2)c2ccccc21 |  | 83.3 nM (active)
CC(=O)NCC(=O)N1[C@H]2CC[C@H]1c1cc(Nc3ncc(C(F)(F)F)c(NC4CCC4)n3)ccc12 |  | 1180 nM (active)
CC(C)N(CC[C@H](c1ccccc1)c1cc(CO)ccc1O)C(C)C | 116% | 
